target: Serine/threonine-protein kinase PAK 4 (Homo sapiens) (UniProt O96013); conditions: at 1 µM
Sequence (O96013 whole entry, looked up): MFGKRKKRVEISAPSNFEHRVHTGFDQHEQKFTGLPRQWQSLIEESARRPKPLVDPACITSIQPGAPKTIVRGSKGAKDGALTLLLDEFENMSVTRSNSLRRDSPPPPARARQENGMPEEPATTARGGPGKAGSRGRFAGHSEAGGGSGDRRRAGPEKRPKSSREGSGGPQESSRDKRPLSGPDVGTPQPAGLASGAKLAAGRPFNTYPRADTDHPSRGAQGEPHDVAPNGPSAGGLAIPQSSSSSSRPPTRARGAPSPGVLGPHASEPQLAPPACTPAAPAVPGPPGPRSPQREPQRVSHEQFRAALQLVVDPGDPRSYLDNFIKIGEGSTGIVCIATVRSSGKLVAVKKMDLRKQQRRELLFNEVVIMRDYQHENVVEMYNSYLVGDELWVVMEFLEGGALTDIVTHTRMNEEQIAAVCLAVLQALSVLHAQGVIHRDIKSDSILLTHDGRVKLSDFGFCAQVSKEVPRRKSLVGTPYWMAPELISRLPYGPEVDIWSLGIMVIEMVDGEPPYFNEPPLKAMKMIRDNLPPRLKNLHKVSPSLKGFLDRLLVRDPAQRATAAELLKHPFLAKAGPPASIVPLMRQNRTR

Row | Structure (SMILES) | residual activity
1 | O=C1C(Cl)=C(N2C(=O)CCC2=O)C(=O)c2ccccc21 | 95%
2 | O=C(Nc1ccc(Cl)cc1)c1ccccc1NCc1ccncc1 | 100%
3 | O=C(O)/C=C/c1cc(Br)c(Br)c(Br)c1Br | 108%
4 | COc1ccc(-c2cnc3c(-c4ccsc4)cnn3c2)cc1 | 99%
5 | Nc1n[nH]c2nc3ccccc3nc12 | 94%
6 | O=C(c1cc2cc(O)ccc2[nH]1)c1cc2cc(O)ccc2[nH]1 | 71%
7 | Oc1cccc(-c2nc(N3CCOCC3)c3oc4ncccc4c3n2)c1 | 100%
8 | O=C(NC(NC(=S)Nc1ccc(F)c([N+](=O)[O-])c1)C(Cl)(Cl)Cl)C(c1ccccc1)c1ccccc1 (configuration not stated) | 100%
9 | CCCCc1c(-c2ccc(OC)cc2)[nH]c2nccnc12 | 60%
10 | CCCC(=O)Oc1ccc2[nH]c(C(=O)c3cc4ccccc4[nH]3)cc2c1 | 94%
11 | NC(=O)Nc1sc(-c2ccc(F)cc2)cc1C(N)=O | 55%
12 | COc1cc2nccc(Oc3ccc(NC(=S)NC(=O)c4ccccc4C)cc3)c2cc1OC | 88%
13 | O=C1Cc2c([nH]c3ccc(Br)cc23)-c2ccccc2N1 | 25%
14 | NCCNc1ncc(C(N)=O)c(Nc2cccc(C(F)(F)F)c2)n1 | 49%
15 | O=C1Nc2ccc(Cl)cc2/C1=C/c1cc(Cl)c(O)c(Cl)c1 | 91%
16 | CC(C)N(CCC(=O)c1ccc2ccccc2c1)Cc1ccccc1 | 88%

Row | Structure (SMILES) | residual activity
17 | CC(C)(C)n1nc(Cc2cccc3ccccc23)c2c(N)ncnc21 | 88%
18 | COc1ccc(Cl)cc1NC(=O)Nc1cc(C)nc2ccccc12 | 96%
19 | O=c1cc(N2CCNCC2)oc2c(-c3ccccc3)cccc12 | 102%
20 | Nc1ncnc2c1c(-c1ccc(Oc3ccccc3)cc1)cn2C1CCCC1 | 89%
21 | O=C1NC(=O)c2c1c1c3ccccc3[nH]c1n1cncc21 | 81%
22 | O=c1cc(N2CCOCC2)oc2c1ccc1ccccc12 | 94%
23 | CN(C)S(=O)(=O)c1ccc2c(c1)/C(=C/c1cc3c([nH]1)CCCC3)C(=O)N2 | 74%
24 | CCOC(=O)c1c(C)[nH]c(/C=C2\C(=O)Nc3ccccc32)c1C | 90%
25 | O=C1NC(=O)C(c2c[nH]c3ccccc23)=C1c1c[nH]c2ccccc12 | 98%
26 | CCN(CC)CCNC(=O)c1c(C)[nH]c(/C=C2\C(=O)Nc3ccc(Cl)cc32)c1C | 52%
27 | CC(C)c1nn(-c2c(Cl)cccc2Cl)c2nc(Cc3ccc(OCCO)cc3)[nH]c(=O)c12 | 84%
28 | c1ccc(-c2cnc(Nc3ccc(OCCN4CCCC4)cc3)s2)cc1 | 105%
29 | Cn1sc(=O)n(Cc2ccccc2)c1=O | 94%
30 | O=C1Cc2c([nH]c3ccc([N+](=O)[O-])cc23)-c2ccccc2N1 | 22%
31 | O=C(CCCc1ccc(-c2ccccc2F)cc1)Nc1ccc(O)cc1 | 103%
32 | Cn1c2ccccc2c2c3c(c4c5ccccc5n(CCC#N)c4c21)CNC3=O | 3%

Source: ChEMBL document CHEMBL2218924, “A broad activity screen in support of a chemogenomic map for kinase signalling research and drug discovery” (Biochem J, 2013)
